The list is not random: actives were taken first. Their share in the collection is about 2.6%.
TWEAK Fn14 block = blocks TWEAK-Fn14 interaction in a reporter cell assay. inhibition, % at 10 µM. actives 2% (n = 360,000). TWEAK-stimulated Fn14 reporter cells, luciferase luminescence, 8 h; in the data active = inhibition above about 50%
KKLEB tox = CF airway cell cytotoxicity counter-screen | KKLEB CF airway cells viability, ATPlite luminescence, overnight; active compounds read low; cells stimulated with P. aeruginosa culture filtrate | activity change (cytotoxicity), % at 5 µM | actives 0.36% (n = 360,000) | AID 602141;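 active = corrected activity change at or below -50% at 5 µM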
TROY signal inh = inhibitors of TROY-dependent NF-kB signaling | Q293 LMP1-TROYcd NF-kB luciferase reporter, 4 h | inhibition, % at 10 µM | actives 0.98% (n = 360,000);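 active = compounds whose plate-normalised and pattern-corrected inhibition of the luciferase reporter signal at the single screening dose is 50% or more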
CF NFkB inh = inhibitors of cystic fibrosis induced NF-kB | KKLEB NF-kB-GFP reporter, PAF-induced, GFP fluorescence overnight | inhibition, % at 5 µM | actives 0.86% (n = 360,000) | AID 588850;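 active = at least 50% inhibition at 5 µM, scaled per plate between neutral and stimulator controls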;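 also: PAF is a Pseudomonas aeruginosa culture filtrate used as stimulus; plate controls were PAF-stimulated DMSO wells for no effect and unstimulated DMSO wells for full effect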
LGR2 inh = blocks bursicon-induced cAMP signaling via Drosophila LGR2. HEK293 LGR2, CRE-luciferase, bursicon-stimulated, 4 h. inhibition, % at 9.99 µM. AID 720647. actives 0.35% (n = 380,000);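 active = drop in luminescence signal, shown as inhibition above about 50% in the replicate tests, limit read from the data, passing the limit was not always enough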;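 also: agonist challenge used bursicon conditioned medium at about half maximal strength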
EWS-Fli block = EWS/Fli transcriptional activity inhibition; AID 651661; A673 NR0B1-luciferase reporter, viability-normalised; actives 0.67% (n = 350,000); inhibition, % at 12.6 µM;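 active = mean inhibition of at least 50% after viability correction, with every replicate also passing that limit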;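 also: firefly luciferase signal divided by Alamar Blue viability fluorescence both relative to DMSO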
Starred values were filed as active, the others as inactive; ? = inconclusive; / = no result shown; ! = not active in a repeat.

SMILES	TWEAK Fn14 block	KKLEB tox	TROY signal inh	CF NFkB inh	LGR2 inh	EWS-Fli block
Cc1ccc(NC(=O)C(=O)Nc2ccccn2)cc1	85.7*	-12.3	57.2*	-1.7	92.9*	?
COc1ccc(C(=O)Nn2c(SCC(=O)NCc3ccco3)nc3ccccc3c2=O)cc1	87.9*	-5.5	80.0*	9.0	/	/
C[C@H]1CN([C@@H](C)CO)C(=O)Cc2cc(NC(=O)CCC(F)(F)F)ccc2O[C@H]1CN(C)S(=O)(=O)c1ccc(F)cc1	10.1	-14.4	7.5	17.9	10.0	57.5*!
O=C(c1ccccc1F)N1CC2(C1)[C@H](c1ccccc1)[C@@H](CO)N2CC1CC1	/	/	/	/	-7.1	5.0
C[C@@H]1CN([C@@H](C)CO)C(=O)c2c(c3ccccc3n2C)-c2ccccc2CO[C@H]1CN(C)C(=O)Nc1ccccc1C(F)(F)F	/	/	/	/	-4.5	7.0
COc1ccc(/C=N/Nc2cc(C)nc3c(C)cccc23)cc1	-114.7	-4.8	-71.1	-58.1	3.4	67.0*
CN1CN=C(NS(=O)(=O)c2ccc([N+](=O)[O-])cc2)NC1	55.1*	1.6	1.9	-18.8	1.8	/
COc1ccc(-n2ncc3c(SCC(=O)N4CCN(c5ccccc5OC)CC4)ncnc32)cc1	54.9*	-10.6	6.1	-8.7	/	/
O=C(C1CCC(Cn2c(=S)[nH]c3ccccc3c2=O)CC1)N1CCN(c2ccccn2)CC1 (stereo not given)	55.6*	8.8	-6.5	-17.8	22.8	3.9
CC(=NNC(=S)Nc1ccccc1)c1ccccn1	-67.9	-7.0	-38.3	30.8	26.9	-4.4
COc1ccc(C(=O)Nn2c(SCC(=O)N3CCC(C)CC3)nc3ccccc3c2=O)cc1	97.1*	0.7	81.2*	-7.7	/	/
NC(=O)c1sc2nc(-c3ccccc3)c3c(c2c1N)CCCC3	8.0	6.0	17.4	-25.7	0.1	1.7
CNC[C@@H]1Oc2ccc(NC(=O)C3CC3)cc2C(=O)N([C@H](C)CO)C[C@@H]1C	/	/	/	/	-14.3	-1.3
C[C@H](CO)N1C[C@H](C)[C@@H](CN(C)S(=O)(=O)c2ccc(F)cc2)Oc2ccc(NC(=O)Cn3cnnn3)cc2C1=O	/	/	/	/	-0.8	-6.5
CCOC(=O)c1cccc(NC(=O)/C=C/c2cccc([N+](=O)[O-])c2)c1	-13.7	-7.7	21.8	-7.0	-2.3	/
C[C@@H](NC(=O)C[C@@H]1C=C[C@@H](NC(=O)C2CC2)[C@@H](CO)O1)c1ccccc1	/	/	/	/	5.4	-8.0
CCOc1ccc(CN2CCN(Cc3ccsc3)C(CCO)C2)cc1CO (stereo not given)	88.5*	-15.0	3.6	11.3	13.3	0.4
Cc1ccc(C)c(OCCn2ccnc2)c1	5.8	6.0	-5.8	6.1	/	/
C[C@H]1CN([C@@H](C)CO)S(=O)(=O)c2ccc(C#CC3CCCCC3)cc2O[C@@H]1CN(C)C	/	/	/	/	-4.4	14.0
CN(C)CCCN(C(=O)/C=C/c1cccs1)c1nc2c(F)cccc2s1	19.7	-10.9	4.7	18.6	55.7*	-6.1
C[C@H]1CCCCO[C@H](CN(C)Cc2ccc(Cl)c(Cl)c2)[C@@H](C)CN([C@@H](C)CO)C(=O)c2cc(NC(=O)Nc3ccc(C(F)(F)F)cc3)ccc2O1	/	/	/	/	3.3	7.1
Cc1nc(SCC(=O)N2CCN(c3ccccc3)CC2)c2oc3ccccc3c2n1	52.3*	-3.4	24.0	7.3	/	/
CCOC(=O)c1c(SCCN2CCCC2)n(-c2ccccc2)c(=S)n(-c2ccccc2)c1=O	-6.5	5.7	3.9	-28.9	-33.2	61.1*
Cc1ccc(S(=O)(=O)N2CCN(c3ncnc4scc(-c5ccccc5)c34)CC2)cc1	-3.1	-5.9	1.7	9.4	17.3	3.2
CS(=O)(=O)c1ccc2nc(NC(=O)c3ccc(NS(=O)(=O)c4ccc(F)c(F)c4)cc3)sc2c1	7.0	5.0	11.2	15.5	-0.8	6.9
SMILES	TWEAK Fn14 block	KKLEB tox	TROY signal inh	CF NFkB inh	LGR2 inh	EWS-Fli block
O=C(CN(c1ccc(Br)cc1)S(=O)(=O)c1ccc(Cl)c([N+](=O)[O-])c1)NCC1CCCO1 (stereo not given)	54.9*	-13.4	13.4	47.9	-10.4	44.0
NS(=O)(=O)c1ccc(CCNc2ccn3nc(-c4cccc(C(F)(F)F)c4)cc3n2)cc1	80.1*	-17.0	66.2*	5.6	9.8	-10.8
C[C@H](NC(=O)C[C@H]1CC[C@H](NC(=O)C2CC2)[C@@H](CO)O1)c1ccccc1	/	/	/	/	4.5	1.7
C[C@H](CO)N1C[C@H](C)[C@H](CN(C)C(=O)CCC(F)(F)F)OCCCC[C@H](C)Oc2ccc(NS(=O)(=O)c3ccccc3)cc2C1=O	/	/	/	/	/	0.2
COc1ccc(Cc2c(-c3ccco3)nc3c(C)cc(Br)cn23)c(C)c1	18.6	-1.0	12.8	-8.2	0.8	13.1
Cc1noc(C)c1NC(=O)N(C)C[C@H]1OCCCC[C@@H](C)Oc2ccc(NC(=O)c3ccncc3)cc2C(=O)N([C@@H](C)CO)C[C@H]1C	/	/	/	/	-0.2	2.2
CCCCS(=O)(=O)/C=C\C=C/S(=O)(=O)CCCC	79.2*	-70.8*	46.7	83.9*	/	/
COc1cc(OC)c2c(-c3cccc(-c4sccc4C(C)=O)c3)cc(=O)oc2c1	48.4	-24.2	15.5	59.9*	19.9	55.8*
CS(=O)(=O)c1ccccc1-c1nnc(NC(=O)c2ccc(S(=O)(=O)N3CCCC3)cc2)o1	4.0	2.4	70.5*	4.2	0.2	3.4
O=C(CCCN1C(=O)/C(=C\c2ccco2)SC1=S)Nc1ccc2ccccc2c1	59.0*	0.2	17.2	-4.1	-2.5	-38.2
C[C@@H](NC(=O)[C@@H]1N[C@@H]2c3ccc(-c4ccncc4)c(=O)n3C[C@@H]2[C@H]1CO)c1ccccc1	/	/	/	/	-12.0	5.4
CCOC(=O)N1CCN(C(=O)c2ccc3c(=O)n(Cc4ccc(Cl)cc4)c(=S)[nH]c3c2)CC1	-1.8	-8.1	7.8	-17.2	-16.2	/
Cc1ccc2nc(-c3sc4nc(C)cc(C)c4c3N)[nH]c2c1	78.4*	-24.1	69.8*	0.7	/	/
CCOc1cc(/C=N/O)ccc1OCc1ccc([N+](=O)[O-])cc1	-11.6	0.8	-23.1	-33.2	-4.2	0.8
Cc1ccccc1NC(=O)Nc1nc2ccc(S(C)(=O)=O)cc2s1	-72.1	-27.2	-26.2	21.2	-32.3	/
O=C(NCc1nc2ccccc2[nH]1)C1=C[C@H](c2csc3ccccc23)C[C@H](OCc2ccc(CO)cc2)O1	55.3*	0.5	22.5	-15.7	25.8	21.9
COc1ccc(/C=C2\SC(=S)N(CCCC(=O)Nc3cc(C)on3)C2=O)cc1OC	24.8	-3.3	9.4	-12.0	1.3	10.8
CCCC#Cc1cnc2c(c1)C(=O)N([C@H](C)CO)C[C@H](C)[C@@H](CN(C)C(=O)Cc1cccnc1)O2	/	/	/	/	-5.0	-2.7
CCc1ccc(OCC(=O)NC(NC(=S)Nc2ccccc2)C(Cl)(Cl)Cl)cc1 (stereo not given)	73.6*	-11.9	53.4*	1.9	38.9	/
C=CC[C@@H](CC(=O)N(CCO)Cc1ccccc1)C(=O)N[C@H](COC(=O)[C@@H](CC=C)Cc1ccc(F)cc1)Cc1c[nH]c2ccccc12	50.8*	-25.4	35.6	19.0	2.9	3.2
CN1CCN(C2CC(=O)N(c3ccc4c(c3)OCCO4)C2=O)CC1 (stereo not given)	0.6	8.0	17.5	-8.7	/	/
CCN1CCN(Cc2ccc(NC(=O)c3cc(NC(=O)c4ccc5n[nH]nc5c4)cc(OC)c3)cc2C(F)(F)F)CC1	7.6	-2.9	3.5	4.6	4.6	-14.9
